Assay outcomes (PubChem BioAssay)
An excerpt weighted towards active compounds, which were near 2.4% of everything screened.
D2 PAM-1 = positively modulates the human D2 dopamine receptor allosterically. potentiation, % at 10 µM. P14416. 340,000 tested, 0.34% active. HEK293 T-REx D2, calcium flux, EC20 dopamine potentiation;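 active = potentiation over 3 SD above the plate norm, cut at about 30% in these data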; note: 0% is about no effect
Target sequence (P14416 whole entry, looked up): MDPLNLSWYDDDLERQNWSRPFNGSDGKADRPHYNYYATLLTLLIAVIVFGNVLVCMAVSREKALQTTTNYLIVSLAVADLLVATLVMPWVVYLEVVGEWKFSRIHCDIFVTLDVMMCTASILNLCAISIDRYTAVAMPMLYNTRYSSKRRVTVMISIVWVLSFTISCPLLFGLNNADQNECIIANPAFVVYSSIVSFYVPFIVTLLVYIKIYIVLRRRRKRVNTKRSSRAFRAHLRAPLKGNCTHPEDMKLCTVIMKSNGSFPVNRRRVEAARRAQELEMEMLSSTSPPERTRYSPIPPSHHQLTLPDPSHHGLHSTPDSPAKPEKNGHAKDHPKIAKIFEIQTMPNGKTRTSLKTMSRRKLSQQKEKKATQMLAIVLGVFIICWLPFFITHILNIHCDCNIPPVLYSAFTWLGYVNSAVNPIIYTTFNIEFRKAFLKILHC
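Primary screen. Calcium kinetics in induced HEK293 T-REx D2 cells: compound pre-addition 180 s, EC20 dopamine, 180 s more.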
D2 antagonist = D2 dopamine receptor (human) antagonism. HEK293 TREx D2 cells, calcium flux, dopamine EC80. 340,000 tested, 2% active. AID 485344. inhibition, % at 10 µM. P14416; in the data active = inhibition above about 30%; inactive = below that, where a call was filed; note: 0% is about no effect
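In this primary screen, negative modulation is detected by tracking calcium flux after an EC80 dopamine challenge in inducible HEK293 T-REx D2 cells preexposed to test compound for 180 s.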
D2 ag-1 = agonists of human D2 dopamine receptor; 340,000 tested, 0.53% active; HEK293 T-REx D2 cells, calcium flux agonist mode; activation, % at 2 µM;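 active = activation over 3 SD above normal in the single-dose calcium agonist read, cut at about 30% in these data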; note: 0% is about no effect
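Tetracycline-induced HEK293 Trex cells with D2 receptor force-coupled to calcium signaling, plated overnight at 30 C and loaded with no-wash calcium dye. Calcium flux read kinetically for 180 s after compound addition; responses flag agonists.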
D2 PAM-2 = potentiates the human D2 dopamine receptor allosterically. P14416. DiscoveRx D2 beta-arrestin cells, luminescence, 90 min; 100% = 57 uM dopamine signal. potentiation, % (no concentration beside the values). 360,000 tested, 0.23% active. AID 624464; in the data active = potentiation above about 50%; inconclusive = mostly about 30% to 49%
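D2 cells co-treated with compound plus 50 nM dopamine (EC20) for 90 min at 37 deg C to detect potentiation. Beta-arrestin recruitment was read as enzyme-fragment luminescence after 1 h at ambient temperature. Full response was set by 57 uM dopamine.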
D2 ag-2 = human D2 receptor agonism in beta-arrestin assay | P14416 | DiscoveRx PathHunter D2 beta-arrestin, luminescence, 90 min; 100% = 57 uM dopamine signal | activation, % (test concentration not listed) | 360,000 tested, 0.084% active | AID 624465; in the data active = activation above about 40%; inconclusive = between about 15% and that limit
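DiscoveRx PathHunter D2 beta-arrestin cells (2,100/well) attached overnight, then compound-stimulated 90 min at 37 C in HBSS/10 mM HEPES/0.1% Tween-20 buffer; beta-galactosidase complementation read by luminescence after 1 h at ambient temperature. Dopamine 57 uM final (EC100) as control.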
The depositor's hits bear a star; ? = inconclusive; · = no result given; ! = not confirmed by another sample.

SMILES	D2 PAM-1	D2 antagonist	D2 ag-1	D2 PAM-2	D2 ag-2
CCc1nnc(NC(=O)CN2C(=O)/C(=C/c3cc(OC)c(OC)c(OC)c3)SC2=S)s1	31*	-5	1	-15	-5
O=C(COC(=O)c1ccc(O)cc1)NCc1ccc2c(c1)OCO2	1	-11	1	1	6
COCCNCCOc1ccccc1-c1ccccc1	20	8	-1	-32	4
CCOC(=O)CNC(=O)Cn1cnc2sc(C)c(S(=O)(=O)N3CCOCC3)c2c1=O	8	8	1	-5	-7
CCc1ccc(-c2nc(SCC(=O)NCC3CCCO3)c(-c3ccc(C)cc3)[nH]2)cc1 (configuration not stated)	-22	·	-1	·	·
O=C(Cc1ccc(F)cc1)NCCc1csc2nc(-c3ccccc3F)nn12	-11	·	·	·	·
Nc1nc(CN2CCN(Cc3ccccc3)CC2)nc(Nc2ccccc2)n1	9	-1	0	-21	-3
CCOc1cccc(/C(O)=C2/C(=O)C(=O)N(Cc3cccnc3)C2c2ccco2)c1 (configuration not stated)	-3	-8	1	-5	-3
CC(C)CCNC(=O)c1ccc(Cn2c(=O)c3cccn3c3cccnc32)cc1	1	·	10	·	·
CC1CC(C)CN(CCOc2ccc(Cl)cc2Cl)C1 (configuration not stated)	·	·	·	-18	-2
Fc1ccc(N2CCN(Cc3nnc(-c4ccccc4Cl)o3)CC2)cc1	-8	·	0	·	·
CCOc1ccc(N(C(=O)c2snc(C(N)=O)c2N)C(C)C(=O)NC2CCCCC2)cc1 (configuration not stated)	·	18	-3	-13	6
Cc1ccc(Nc2cc(C(=O)NC3CCCC3)c3ccccc3n2)cc1C	-1	·	0	·	·
N#Cc1ccc(COc2cccc3cccnc23)cc1	31*	-7	0	0	1
COc1cccc(/C=C/C(=O)Nc2ccc(C(=O)Nc3cccc(S(N)(=O)=O)c3)cc2)c1OC	-35	77*	-2	-18	0
Cc1cccc(C(=O)Nc2ccc(O)c3c(=O)cc(-c4ccccc4Cl)oc23)c1	-3	31*	0	-7	-6
COc1ccccc1/C=C/CN1CCCC(CCC(=O)NCc2ccc(F)c(F)c2)C1 (configuration not stated)	-20	33*	0	-11	1
O=C(O)c1cc(-c2ccccc2)nc2ccccc12	0	40*!	-1	-4	-7
O=C(NCCNC(=O)c1ccc(-c2cccc(Cl)c2)o1)c1cnccn1	·	·	·	-14	2
Cc1cccc(N(C)S(=O)(=O)c2ccc3c(c2)C(C)(C)C(=O)N3C)c1	3	41*	-1	-1	4
CCOc1ccc(CNCc2c(C(=O)O)c(C)n(Cc3ccc(C)cc3)c2C)cc1	-5	·	0	·	·
CSCC(C)N1CCC(CCC(=O)NC2CC2)CC1 (configuration not stated)	101*	-23	0	-4	-4
O=C(NC1CC2CCC(C1)N2Cc1ccccc1)c1ccccc1Cl (configuration not stated)	-21	75*	2	-3	-1
CCSc1ncc(Cl)c(C(=O)N(Cc2ccc(N(C)C)cc2)Cc2ccco2)n1	·	·	-1	·	·
O=C(Nc1ccccc1C(F)(F)F)N1CCC(N2CCCCC2)CC1	9	-2	1	-9	-4
SMILES	D2 PAM-1	D2 antagonist	D2 ag-1	D2 PAM-2	D2 ag-2
Oc1ccc(/C=N/Nc2ccc(Cl)nn2)c(O)c1O	-6	6	1	15	50*
Cc1cc(NC(=O)CCC(=O)N(Cc2ccccc2)C2(C(=O)NC3CCCCC3)CCCC2)no1	2	44*	1	-3	10
Cc1ccc(C)c(NC(=O)C2CCN(S(=O)(=O)c3c(C)noc3/C=C/c3cccs3)CC2)c1	-11	·	0	·	·
Cc1sc2ncn(CC(=O)NCc3ccccn3)c(=O)c2c1S(=O)(=O)N1CCOCC1	49*	-2	0	-6	1
CCN(c1ccc(C)cc1C)S(=O)(=O)c1nnc(NC(=O)c2ccccc2OC)s1	-2	·	2	·	·
CC(CCN1CCOCC1)c1ccccc1 (configuration not stated)	1	1	0	-2	-2
COc1ccc(-n2c(SCC(=O)N3CCOCC3)nc(O)c(Cc3ccccc3)c2=O)cc1	-3	43*	1	-10	-3
CC(C)c1ccc(S(=O)(=O)N2CCN(Cc3cccc(F)c3)CC2)cc1	1	·	1	·	·
